A short description of test [1]: qHTS assay to test for compound auto fluorescence at 535 nm (green) in HEK293 cell free culture (AID 720682). A digest of the protocol:
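Intrinsic compound fluorescence is measured in culture medium containing 10% FBS, with excitation at 485 nm and detection at 535 nm, referenced to fluorescein.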

Test [2] is described as follows: qHTS assay to test for compound auto fluorescence at 590 nm (red) in HEK293 cell free culture (AID 720683). Summed up:
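Tox21 10K library compounds were pinned into cell-free DMEM with 10% FBS and fluorescence was read at excitation 540 nm. Activity is expressed as Rose Bengal sodium equivalency.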
A general note: In qHTS, concentration-response curves come from the screen itself.

The nature of test [3]: qHTS assay to test for compound auto fluorescence at 590 nm (red) in HepG2 cell free culture (AID 720684). A digest of the protocol: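 Readout: intrinsic compound fluorescence at 590 nm emission after 540 nm excitation, scaled to Rose Bengal sodium. Matrix was cell-free MEM with 10% FBS; DMSO vehicle wells served as control.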
The nature of test [4]: qHTS assay to test for compound auto fluorescence at 460 nm (blue) in HepG2 cell free culture (AID 720685). A digest of the protocol:
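Cell-free plates of MEM plus 10% FBS received 23 nL compound or DMSO vehicle; blue-channel (405/460 nm) intensity scored against triamterene as reference fluorophore.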

Test [5] in a line: qHTS assay to test for compound auto fluorescence at 535 nm (green) in HepG2 cell free culture (AID 720686).
Test [6] is described as follows: qHTS assay to test for compound auto fluorescence at 460 nm (blue) in HepG2 cells (AID 720687). Summed up: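 Cells (2,000/well in MEM with 10% FBS) attached overnight at 37 C, then were exposed to compound or DMSO for 1 hr at 37 C, 5% CO2. Fluorescence read at Ex/Em 405/460 nm, expressed as triamterene-equivalent signal.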
Test [7] has as its target Glucocorticoid receptor (Homo sapiens) (UniProt P04150). Kind of test: qHTS assay to identify small molecule agonists of the glucocorticoid receptor (GR) signaling pathway (AID 720691; active means well fitted activation curve with a large enough effect in the signal ratio in the repeat runs, not every such curve was filed as active; the % refers to the signal ratio; further: potency means the concentration at half of the fitted maximal effect). Conditions: GR-bla HeLa, beta-lactamase reporter ratio, 18 h; activation: at 62.4 µM (top of the series). Summed up:
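Steps: seed GR-bla HeLa cells, incubate 4 h at 37 C/5% CO2; pin-transfer DMSO-dissolved compounds; incubate 18 h at 37 C; add LiveBLAzer B/G FRET substrate; after 2 h at room temperature, measure fluorescence.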

Test [8] can be described thus: qHTS assay to identify small molecule antagonists of the glucocorticoid receptor (GR) signaling pathway - cell viability counter screen (AID 720693). Further: nearly all actives have a fitted effect of over 55% in size. Further: potency means the concentration at half of the fitted maximal effect.
The nature of test [9]: qHTS assay for identifying genotoxic compounds that show differential cytotoxicity against isogenic chicken DT40 cell lines with known DNA damage response pathways - wild type cell line (AID 743012). Further: nearly all actives have a fitted effect of over 60% in size. Further: potency means the concentration at half of the fitted maximal effect. Summed up: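 Cytotoxicity in repair-proficient parental chicken DT40 cells serves as the comparator for Rad54/Ku70- and Rev3-deficient lines. Cells were exposed to compounds for 40 h at 37 C/5% CO2, and ATP-based luminescence (CellTiter-Glo) measured viability.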

A short description of test [10]: qHTS assay for identifying genotoxic compounds that show differential cytotoxicity against isogenic chicken DT40 cell lines with known DNA damage response pathways - Rev3 mutant cell line (AID 743014). Further: nearly all actives have a fitted effect of over 55% in size. Further: potency means the concentration at half of the fitted maximal effect.
A short description of test [11]: qHTS assay for identifying genotoxic compounds that show differential cytotoxicity against isogenic chicken DT40 cell lines with known DNA damage response pathways - Rad54/Ku70 mutant cell line (AID 743015). Further: nearly all actives have a fitted effect of over 60% in size. Further: potency means the concentration at half of the fitted maximal effect.
Test [12] can be described thus: qHTS assay to identify small molecule antagonists of the androgen receptor (AR) signaling pathway - cell viability counter screen (AID 743033; further: nearly all actives have a fitted effect of over 45% in size; further: potency means the concentration at half of the fitted maximal effect).
Test [13] is described as follows: qHTS assay to identify small molecule antagonists of the androgen receptor (AR) signaling pathway using the MDA cell line - cell viability counter screen (AID 743041; further: nearly all actives have a fitted effect of over 45% in size; further: potency means the concentration at half of the fitted maximal effect). A digest of the protocol: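 qHTS viability read-out; MDA-kb2 AR-luc; R1881-stimulated; 16 h exposure at 37C, 0% CO2; CellTiter-Fluor, 30 min; fluorescence intensity.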
Test [14] is described as follows: qHTS assay to test for compound auto fluorescence at 460 nm (blue) in HEK293 cell free culture (AID 720681). Summed up:
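Test compounds were pinned into cell-free culture medium (DMEM with 10% FBS) and fluorescence was read directly at Ex/Em 405/460 nm. Signals were expressed as fluorescence equivalents of triamterene, with DMSO vehicle as control.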

In test [15] the target is Glucocorticoid receptor (Homo sapiens) (UniProt P04150). Kind of test: qHTS assay to identify small molecule antagonists of the glucocorticoid receptor (GR) signaling pathway (AID 720692; active means well fitted inhibition curve with a large enough effect in the signal ratio in the repeat runs, not every such curve was filed as active; the % refers to the signal ratio). A digest of the protocol: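 Antagonism was scored as loss of dexamethasone-driven (5 nM final) reporter signal in HeLa cells bearing a glucocorticoid response element–beta-lactamase construct, after 18 h compound exposure at 37 C and 2 h FRET substrate loading.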
Sequence of Glucocorticoid receptor (Homo sapiens) (P04150 whole entry, looked up): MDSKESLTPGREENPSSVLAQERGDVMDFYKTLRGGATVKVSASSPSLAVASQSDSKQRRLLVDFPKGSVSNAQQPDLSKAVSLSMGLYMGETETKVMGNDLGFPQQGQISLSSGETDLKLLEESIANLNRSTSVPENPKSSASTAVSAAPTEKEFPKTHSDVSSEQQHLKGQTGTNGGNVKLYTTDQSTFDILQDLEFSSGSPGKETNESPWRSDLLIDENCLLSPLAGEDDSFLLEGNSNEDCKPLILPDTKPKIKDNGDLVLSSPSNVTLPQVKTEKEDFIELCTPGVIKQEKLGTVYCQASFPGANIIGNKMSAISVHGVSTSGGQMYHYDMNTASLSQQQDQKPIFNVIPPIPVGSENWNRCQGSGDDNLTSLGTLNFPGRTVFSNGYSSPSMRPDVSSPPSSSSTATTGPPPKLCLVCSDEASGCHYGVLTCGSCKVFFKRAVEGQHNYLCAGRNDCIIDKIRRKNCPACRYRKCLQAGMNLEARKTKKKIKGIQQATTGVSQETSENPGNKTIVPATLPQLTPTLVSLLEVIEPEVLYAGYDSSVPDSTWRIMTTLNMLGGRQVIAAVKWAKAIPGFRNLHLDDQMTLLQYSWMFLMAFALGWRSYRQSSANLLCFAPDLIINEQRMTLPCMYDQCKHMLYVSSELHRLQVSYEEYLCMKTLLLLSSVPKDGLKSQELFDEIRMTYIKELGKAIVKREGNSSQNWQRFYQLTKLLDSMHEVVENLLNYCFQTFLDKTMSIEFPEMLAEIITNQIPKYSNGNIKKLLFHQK

The target of test [16] is Androgen receptor (Homo sapiens) (UniProt P10275). Kind of test: qHTS assay to identify small molecule antagonists of the androgen receptor (AR) signaling pathway (AID 743035; active means well fitted inhibition curve with a large enough effect in the signal ratio in the repeat runs, not every such curve was filed as active; the % refers to the signal ratio). A digest of the protocol:
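Steps: seed AR-UAS-bla GripTite HEK293 cells, incubate 4 h at 37C; pin in test compound, then add agonist R1881; incubate 16 h at 37C; add LiveBLAzer B/G FRET substrate, 2 h at room temperature; read fluorescence.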

Test [17] has the same target. Kind of test: qHTS assay to identify small molecule agonists of the androgen receptor (AR) signaling pathway (AID 743036; active means well fitted activation curve with a large enough effect in the signal ratio in the repeat runs, with a control signal flat, not every such curve was filed as active; the % refers to the signal ratio). A digest of the protocol: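 Agonist activity was scored by beta-lactamase reporter fluorescence in stably transfected HEK293 cells exposed to compounds for 16 h at 37C and 5% CO2. Substrate loading took 2 h at room temperature.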
Test [18] shares this target. Kind of test: qHTS assay to identify small molecule agonists of the androgen receptor (AR) signaling pathway using the MDA cell line (AID 743040; further: nearly all actives have a fitted effect of over 20% in size). Summed up: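 Agonist activity is measured as luciferase luminescence in human MDA-kb2 cells whose MMTV reporter responds to both AR and GR. Compounds in DMSO incubate 16 h at 37C, 0% CO2, and ONE-Glo is read after 30 min.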

Test [19] shares this target. Kind of test: qHTS assay to identify small molecule antagonists of the androgen receptor (AR) signaling pathway using the MDA cell line (AID 743042; further: nearly all actives have a fitted effect of over 55% in size). A digest of the protocol: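 MDA-kb2 cells (human breast carcinoma, stably carrying an MMTV-luciferase reporter responsive to AR and GR) were plated at 3,000 cells/well and preincubated 5 hr at 37C, then given compound plus R1881 agonist for 16 h. ONE-Glo luminescence was read.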

Records with an inconclusive call do not appear. The source made the active and inactive calls. Unless noted, the call rests on the fitted dose curve; in most records, active means well fitted curve in the direction sought with a large enough effect in the repeat runs; inconclusive means weak or mixed curves; inactive means no such curve, though single readings can be large; an effect the other way counts as inactive or inconclusive.

Sequence of Androgen receptor (Homo sapiens) (P10275 whole entry, looked up): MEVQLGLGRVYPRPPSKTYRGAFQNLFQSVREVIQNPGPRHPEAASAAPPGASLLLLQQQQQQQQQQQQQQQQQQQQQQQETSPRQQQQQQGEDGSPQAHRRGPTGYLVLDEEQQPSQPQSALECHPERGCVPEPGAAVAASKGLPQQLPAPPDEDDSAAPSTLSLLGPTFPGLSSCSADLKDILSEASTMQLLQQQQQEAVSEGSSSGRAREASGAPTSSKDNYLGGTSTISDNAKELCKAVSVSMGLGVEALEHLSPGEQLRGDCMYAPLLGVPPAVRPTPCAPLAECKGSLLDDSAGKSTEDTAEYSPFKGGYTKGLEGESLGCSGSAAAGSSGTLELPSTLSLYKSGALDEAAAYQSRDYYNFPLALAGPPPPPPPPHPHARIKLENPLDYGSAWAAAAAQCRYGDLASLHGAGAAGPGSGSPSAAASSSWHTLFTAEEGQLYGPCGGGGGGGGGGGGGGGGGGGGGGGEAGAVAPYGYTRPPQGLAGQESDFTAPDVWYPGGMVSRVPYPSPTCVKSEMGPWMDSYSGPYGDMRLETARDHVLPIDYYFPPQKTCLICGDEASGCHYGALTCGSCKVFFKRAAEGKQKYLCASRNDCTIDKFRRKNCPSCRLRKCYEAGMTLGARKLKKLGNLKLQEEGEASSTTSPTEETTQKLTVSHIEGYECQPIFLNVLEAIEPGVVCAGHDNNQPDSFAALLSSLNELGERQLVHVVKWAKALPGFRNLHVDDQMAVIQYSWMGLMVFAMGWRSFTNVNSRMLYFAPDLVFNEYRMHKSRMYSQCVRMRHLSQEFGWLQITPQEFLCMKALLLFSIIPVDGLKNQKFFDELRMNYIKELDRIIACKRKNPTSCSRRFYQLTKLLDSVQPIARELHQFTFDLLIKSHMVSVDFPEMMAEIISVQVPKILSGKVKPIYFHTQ

Turning to `C[C@H]1C[C@H]2[C@@H]3CCC4=CC(=O)C=C[C@]4(C)[C@@]3(F)[C@@H](O)C[C@]2(C)[C@@]1(O)C(=O)CCl`, the Potency entry in [1], in test [2], in test [3], in [5], in test [8] and in test [12] was “inactive” each time. In addition, the Potency result in test [13] is “inactive”. The call in test [4] and in test [6] was inactive. Moreover, the Potency in [7] is 0.0017 µM (active); in test [9], 18.8 µM (active); in test [10], 26.6 µM (active); in [11], 23.7 µM (active).
For `CNC(=O)c1c(I)c(C(=O)NCC(=O)Nc2c(I)c(C(=O)O)c(I)c(C(=O)NCCO)c2I)c(I)c(N(C)C(C)=O)c1I`, the Potency result in test [14], in [1], in test [2], in [3], in test [5] and in test [8] was “inactive” each time. Also, the Potency result in test [9], in test [11], in test [12] and in test [13] was “inactive” throughout. The call in test [4] and in [6] was inactive.
Regarding `CN1CCN(CCCN2c3ccccc3Sc3ccccc32)CC1`, the Potency result in [14], in [1], in test [2], in test [3], in test [5] and in test [7] was “inactive” in each case. Moreover, the Potency result in test [15], in test [8] and in test [13] was “inactive” each time. The result in test [4] and in [6] was inactive. Also, the Potency is 9.44 µM (active) in test [9], 11.9 µM (active) in test [10] and 13.3 µM (active) in test [11].
For `CC(=O)Oc1cc(C)c(OC(C)=O)c2ccccc12`, the Potency result in [14], in test [1], in test [2], in test [3], in test [5] and in test [7] was “inactive” each time. Moreover, the Potency result in [8] and in test [13] was “inactive” throughout. Moreover, the compound was called inactive in test [4] and in test [6]. Further, the Potency is 21.1 µM (active) in [9], 23.7 µM (active) in test [10] and 23.7 µM (active) in test [11].
Regarding `CCC(=O)OCC(=O)[C@@]1(OC(=O)CC)[C@@H](C)C[C@H]2[C@@H]3CCC4=CC(=O)C=C[C@]4(C)[C@@]3(F)[C@@H](O)C[C@@]21C`, the Potency result in test [14], in [1], in test [2], in [3], in test [5] and in test [8] was “inactive” throughout. Besides, the Potency entry in test [13] was “inactive”. For the same compound, the outcome in test [4] and in test [6] was inactive. Moreover, the Potency was 13.3 µM (active) in [9], 29.8 µM (active) in test [10] and 23.7 µM (active) in test [11].
Regarding `CC(C)[C@@H](C)/C=C/[C@@H](C)[C@H]1CC[C@H]2/C(=C/C=C3\C[C@@H](O)CC[C@@H]3C)CCC[C@]12C`, the Potency entry in [14], in test [1], in test [2], in test [3], in test [5] and in test [8] was “inactive” in each case. Also, the Potency entry in [12] and in test [13] was “inactive” each time. For the same compound, the outcome in test [4] and in [6] was inactive.
As to `CC(CN1c2ccccc2Sc2cccnc21)N(C)C` (configuration not stated), the Potency entry in [14], in test [1], in test [2], in [3], in [5] and in test [7] was “inactive” each time. Further, the Potency result in test [8], in test [10], in [12] and in test [13] was “inactive” throughout. Moreover, the outcome in test [4] and in test [6] was inactive. The Potency in [9] was 29.8 µM (active).
In the case of `CN(CCO)CC(O)Cn1cnc2c1c(=O)n(C)c(=O)n2C` (configuration not stated) (tested in a mixture with another compound), the Potency entry in test [14], in test [1], in test [2], in test [3], in [5] and in test [8] was “inactive” each time. Moreover, the Potency entry in test [9], in [11] and in test [12] was “inactive” in each case. Moreover, the call in test [4] and in [6] was inactive.
In the case of `CN(C)CCCN1c2ccccc2C(C)(C)c2ccccc21`, the Potency result in test [14], in test [1], in test [2], in test [3], in test [7] and in [8] was “inactive” throughout. Also, the Potency entry in [16], in [17], in test [18] and in test [19] was “inactive” each time. Also, the result in [4] and in [6] was inactive. Besides, the Potency in test [9] was 18.8 µM (active); in [10], 26.6 µM (active); in test [11], 21.1 µM (active).
`C/C=C1\NC(=O)[C@H]2CSSCC/C=C/[C@H](CC(=O)N[C@H](C(C)C)C(=O)N2)OC(=O)C(C(C)C)NC1=O` (some centres not stated): the Potency entry in [14], in [1], in test [2], in test [3], in test [5] and in test [18] was “inactive” throughout. Moreover, the Potency entry in test [19] is “inactive”. In addition, the call in test [6] was inactive. The Potency in test [8] was 2.39 µM (active); in test [9] it was 0.0013 µM (active); in [10] it was 0.0012 µM (active); in test [11], 0.0017 µM (active); in test [12] it was 4.77 µM (active); in test [13], 7.5 µM (active).

Source of the values: PubChem BioAssay (Tox21).
